Experimental data: PubChem BioAssay
Several values for one entry are separate records, joined by “and”; a condition that tells them apart may be missing. Identical values can stand only once. Records with an inconclusive call do not appear. For some of these results: Measured potencies and affinities stand elsewhere. Activity calls are given as the source filed them.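 The calls were made as follows, unless noted: active = at least 20% inhibition of 6-phosphogluconate dehydrogenase activity; inactive = the rest.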

Key:
[1] = hESC survival regulators, cell-based (AID 493140; call rule not given here;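 also: cells exposed to compounds for four days before counting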); conditions: human embryonic stem cell survival screen; stronger effect = higher value
[2] = liver-stage malaria parasite growth inhibition, primary screen, cell-based, HepG2, luciferase luminescence, HepG2 viability (AID 624349; in the data active = parasite load remaining mostly below about 12%, no sharp cut-off; inactive = mostly above about 10%;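 also: 100% = mean of DMSO negative control wells on the same plate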); conditions: P. berghei liver stage in HepG2, luciferase luminescence, concentration not given here; parasite load remaining: stronger effect = lower value; viability: measured here: HepG2 viability without parasites
[3] = biological target: 6-phosphogluconate dehydrogenase, decarboxylating (Homo sapiens) (UniProt P52209); assay: 6PGD enzyme inhibitors, primary screen, biochemical, human, recombinant enzyme, NADPH absorbance (AID 1159550); conditions: recombinant 6PGD, NADPH absorbance 341 nm; at 10 µM; stronger effect = higher value
Sequence of 6-phosphogluconate dehydrogenase, decarboxylating (Homo sapiens) (P52209 whole entry, looked up): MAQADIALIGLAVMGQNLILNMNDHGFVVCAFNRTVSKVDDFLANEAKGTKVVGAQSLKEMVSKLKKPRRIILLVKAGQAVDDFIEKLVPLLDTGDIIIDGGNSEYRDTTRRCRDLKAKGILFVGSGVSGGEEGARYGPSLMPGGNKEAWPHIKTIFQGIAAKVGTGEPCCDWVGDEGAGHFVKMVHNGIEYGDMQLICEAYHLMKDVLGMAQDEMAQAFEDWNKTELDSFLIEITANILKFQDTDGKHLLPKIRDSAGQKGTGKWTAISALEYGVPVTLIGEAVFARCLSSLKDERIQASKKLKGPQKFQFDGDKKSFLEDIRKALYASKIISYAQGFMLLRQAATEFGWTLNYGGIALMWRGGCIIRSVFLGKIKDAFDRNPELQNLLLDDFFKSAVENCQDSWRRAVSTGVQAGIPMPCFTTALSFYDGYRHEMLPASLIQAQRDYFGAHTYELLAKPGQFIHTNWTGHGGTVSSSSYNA

[4] = sensitizers of A549 cells to miR-34 induction, primary screen, imaging, A549 dox-inducible miR-34, nuclei and caspase counts (AID 1347080;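 active = compounds whose cell count with miR-34 switched on is under 0.7 times the count with it off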); conditions: A549 miR-34 inducible, Hoechst nuclei count, 48 h
[5] = survival rescue of mitochondrial mutant cells in low glucose, primary screen, MELAS cybrids, Rieske KO mouse fibroblasts, CellTiter-Glo (AID 1508586;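 active = mean z-score across replicates of 1.96 or higher in either the MELAS or the Rieske mutant cell line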;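 also: z relative to plate mean and SD of compound and empty wells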)
[6] = biological target: NAD(+) hydrolase SARM1 (Homo sapiens) (UniProt Q6SZW1); assay: SARM1 TIR NADase inhibitors, cell lysate, NAD-Glo luminescence (AID 1508614;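 active = compound whose remaining NAD level is above about 45 nM, limit read from the data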;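 also: higher remaining NAD means stronger inhibition of SARM1 NADase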); conditions: SAM-TIR HEK293T lysate NADase, at 1 µM, stronger effect = higher value
Sequence of NAD(+) hydrolase SARM1 (Homo sapiens) (Q6SZW1 whole entry, looked up, the tested form may be a part): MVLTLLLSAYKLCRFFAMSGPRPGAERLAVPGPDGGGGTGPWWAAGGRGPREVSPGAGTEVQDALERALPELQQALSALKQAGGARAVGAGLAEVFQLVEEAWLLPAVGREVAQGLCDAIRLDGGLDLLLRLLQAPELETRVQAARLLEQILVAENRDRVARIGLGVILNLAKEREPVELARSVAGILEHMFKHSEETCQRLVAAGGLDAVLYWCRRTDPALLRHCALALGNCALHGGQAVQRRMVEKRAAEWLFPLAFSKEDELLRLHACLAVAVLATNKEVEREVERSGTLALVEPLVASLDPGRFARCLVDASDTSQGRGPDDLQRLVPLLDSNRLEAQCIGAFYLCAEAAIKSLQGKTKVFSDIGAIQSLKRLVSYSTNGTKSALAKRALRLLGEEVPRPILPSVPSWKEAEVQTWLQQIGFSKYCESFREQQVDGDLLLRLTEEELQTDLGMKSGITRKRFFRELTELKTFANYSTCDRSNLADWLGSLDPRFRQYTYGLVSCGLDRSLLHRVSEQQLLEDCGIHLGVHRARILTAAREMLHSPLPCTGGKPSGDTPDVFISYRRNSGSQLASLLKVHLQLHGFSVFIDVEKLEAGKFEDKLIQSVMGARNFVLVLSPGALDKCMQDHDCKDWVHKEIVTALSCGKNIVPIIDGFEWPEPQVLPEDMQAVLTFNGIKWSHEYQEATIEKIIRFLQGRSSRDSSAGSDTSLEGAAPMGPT

[7] = biological target: Mitogen-activated protein kinase 7 (Homo sapiens) (UniProt Q13164); assay: ERK5 transactivation activators in reporter cells, primary screen, cell-based, HTS (AID 1508626;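 active = luciferase signal above three times the same-plate solvent-only control wells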;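 also: luciferase driven by Gal4-ERK5 fusion binding five Gal4 sites before minimal TATA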); conditions: HeLa Gal4-ERK5 transactivation, 18 h, at 5 µM, stronger effect = higher value
Sequence of Mitogen-activated protein kinase 7 (Homo sapiens) (Q13164 whole entry, looked up, the tested form may be a part): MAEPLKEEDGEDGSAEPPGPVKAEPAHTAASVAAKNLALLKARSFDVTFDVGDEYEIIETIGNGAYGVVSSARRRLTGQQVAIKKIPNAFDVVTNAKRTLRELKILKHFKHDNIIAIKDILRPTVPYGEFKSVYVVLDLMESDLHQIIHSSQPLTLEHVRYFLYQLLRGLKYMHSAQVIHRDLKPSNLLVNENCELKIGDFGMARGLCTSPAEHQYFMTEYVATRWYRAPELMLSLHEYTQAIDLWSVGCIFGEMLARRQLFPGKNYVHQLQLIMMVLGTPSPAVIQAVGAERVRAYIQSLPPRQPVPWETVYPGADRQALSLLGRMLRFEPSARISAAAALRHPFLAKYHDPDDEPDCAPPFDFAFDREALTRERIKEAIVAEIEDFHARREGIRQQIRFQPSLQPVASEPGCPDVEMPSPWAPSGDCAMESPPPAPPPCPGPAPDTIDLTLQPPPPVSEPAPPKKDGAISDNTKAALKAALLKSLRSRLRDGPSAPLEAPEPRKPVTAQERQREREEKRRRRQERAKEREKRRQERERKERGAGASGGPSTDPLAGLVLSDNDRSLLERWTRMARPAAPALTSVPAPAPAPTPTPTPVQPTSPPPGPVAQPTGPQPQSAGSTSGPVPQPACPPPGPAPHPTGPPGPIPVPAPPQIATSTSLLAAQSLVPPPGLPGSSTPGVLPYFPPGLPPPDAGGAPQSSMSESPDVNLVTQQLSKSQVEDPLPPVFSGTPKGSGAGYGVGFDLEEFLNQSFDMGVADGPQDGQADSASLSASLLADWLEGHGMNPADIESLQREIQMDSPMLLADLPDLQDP

[8] = antimalarial activity against Dd2 strain (AID 2302;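 active = growth inhibition above 50% at the single 2 µM test dose, taken to imply half-maximal potency below 2 µM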;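 also: 0% = DMSO untreated growth and 100% = chloroquine plus artemisinin killed control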); conditions: P. falciparum Dd2 in RBCs, LDH growth readout, 72 h; at 2 µM; stronger effect = higher value
[9] = HepG2 cytotoxicity, primary screen, cytotoxicity control for P. falciparum antimalarial project, cell-based, ATP luminescence (AID 2303;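 active = inhibition above 50%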;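 also: 0% = DMSO wells and 100% = digitonin-killed cells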); conditions: HepG2 viability, 24-48 h, at 10 µM, stronger effect = higher value
[10] = biological target: L-lactate dehydrogenase (Plasmodium falciparum (isolate CDC / Honduras)) (UniProt Q27743); assay: PfLDH activity inhibition – cell lysate, 3D7 strain, counter-screen for P. falciparum growth inhibition project (AID 2304; call rule not given here;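 also: 0% = vehicle and 100% = reference inhibitor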); conditions: P. falciparum 3D7 crude extract, LDH APAD/NBT absorbance; at 2 µM; stronger effect = higher value
Sequence of L-lactate dehydrogenase (Plasmodium falciparum (isolate CDC / Honduras)) (Q27743 whole entry, looked up): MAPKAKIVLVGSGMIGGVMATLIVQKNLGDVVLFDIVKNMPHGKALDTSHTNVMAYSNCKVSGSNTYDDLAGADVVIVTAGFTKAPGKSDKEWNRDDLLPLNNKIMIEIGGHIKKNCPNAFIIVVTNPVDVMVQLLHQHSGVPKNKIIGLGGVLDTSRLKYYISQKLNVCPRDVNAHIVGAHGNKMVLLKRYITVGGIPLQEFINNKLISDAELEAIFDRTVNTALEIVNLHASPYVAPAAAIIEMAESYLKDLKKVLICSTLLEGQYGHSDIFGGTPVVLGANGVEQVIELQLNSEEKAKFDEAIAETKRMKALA

[11] = biological target: Calcium-dependent protein kinase 1 (Plasmodium falciparum (isolate 3D7)) (UniProt P62344); assay: PfCDPK1 kinase inhibitors, biochemical, TCAMS library (AID 1159585; cut-off not given, nearly all actives have IC50 up to about 0.98 µM;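 also: inhibitors leave more ATP so luminescence rises with inhibition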); conditions: recombinant PfCDPK1, Kinase-Glo ATP depletion luminescence
Sequence of Calcium-dependent protein kinase 1 (Plasmodium falciparum (isolate 3D7)) (P62344 whole entry, looked up): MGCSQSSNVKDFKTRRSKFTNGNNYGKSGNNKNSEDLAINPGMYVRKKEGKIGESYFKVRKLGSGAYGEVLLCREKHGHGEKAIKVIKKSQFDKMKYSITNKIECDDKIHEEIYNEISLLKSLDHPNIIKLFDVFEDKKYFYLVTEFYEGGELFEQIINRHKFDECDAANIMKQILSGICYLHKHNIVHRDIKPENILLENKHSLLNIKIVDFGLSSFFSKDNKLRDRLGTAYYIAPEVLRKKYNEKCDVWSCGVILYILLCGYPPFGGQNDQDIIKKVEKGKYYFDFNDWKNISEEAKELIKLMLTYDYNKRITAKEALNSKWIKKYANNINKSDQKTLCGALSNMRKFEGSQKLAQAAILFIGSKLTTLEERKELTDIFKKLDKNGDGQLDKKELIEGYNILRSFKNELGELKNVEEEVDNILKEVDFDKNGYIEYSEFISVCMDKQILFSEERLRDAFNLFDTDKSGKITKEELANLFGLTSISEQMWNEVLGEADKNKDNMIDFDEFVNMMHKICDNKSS

[12] = biological target: Plasmodium falciparum protein kinase 6 (PK6, PF3D7_1337100) (UniProt Q8IDW1); assay: PfPK6 kinase inhibitors, biochemical, TCAMS library (AID 1159586; call rule not given here); conditions: recombinant PfPK6, Kinase-Glo ATP depletion luminescence
Sequence of Plasmodium falciparum protein kinase 6 (PK6, PF3D7_1337100) (Q8IDW1 1-305): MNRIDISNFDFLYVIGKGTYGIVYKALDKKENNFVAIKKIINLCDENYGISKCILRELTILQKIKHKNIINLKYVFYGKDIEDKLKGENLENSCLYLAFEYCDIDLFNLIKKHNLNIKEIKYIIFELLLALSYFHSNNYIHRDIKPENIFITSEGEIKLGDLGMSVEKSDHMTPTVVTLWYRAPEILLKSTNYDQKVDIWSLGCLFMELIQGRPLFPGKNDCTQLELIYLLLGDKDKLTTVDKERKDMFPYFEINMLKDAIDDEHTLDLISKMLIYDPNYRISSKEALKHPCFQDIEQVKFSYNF

[13] = biological target: Protein kinase 7 (PK7), Plasmodium falciparum 3D7 (PF3D7_0213400) (UniProt Q7YTF7); assay: inhibition of Plasmodium PK7 catalytic activity – biochemical, TCAMS antimalarial set, Kinase-Glo luminescence (AID 1159587; call rule not given here); conditions: recombinant PfPK7, Kinase-Glo ATP depletion luminescence
Sequence of Protein kinase 7 (PK7), Plasmodium falciparum 3D7 (PF3D7_0213400) (Q7YTF7 1-343): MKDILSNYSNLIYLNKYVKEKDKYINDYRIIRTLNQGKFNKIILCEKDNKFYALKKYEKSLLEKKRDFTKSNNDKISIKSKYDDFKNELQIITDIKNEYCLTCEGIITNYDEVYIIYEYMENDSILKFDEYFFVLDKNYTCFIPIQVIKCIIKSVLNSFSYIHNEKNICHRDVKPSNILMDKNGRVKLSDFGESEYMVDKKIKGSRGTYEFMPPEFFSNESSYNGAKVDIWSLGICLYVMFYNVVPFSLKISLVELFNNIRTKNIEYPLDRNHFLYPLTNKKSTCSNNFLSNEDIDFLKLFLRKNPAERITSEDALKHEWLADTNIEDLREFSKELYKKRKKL

[14] = biological target: Calcium-dependent protein kinase 4 (Plasmodium falciparum (isolate 3D7)) (UniProt Q8IBS5); assay: PfCDPK4 kinase inhibitors, biochemical, TCAMS library (AID 1159588; cut-off not given, nearly all actives have IC50 up to about 0.91 µM); conditions: recombinant PfCDPK4, Kinase-Glo ATP depletion luminescence
Sequence of Calcium-dependent protein kinase 4 (Plasmodium falciparum (isolate 3D7)) (Q8IBS5 whole entry, looked up): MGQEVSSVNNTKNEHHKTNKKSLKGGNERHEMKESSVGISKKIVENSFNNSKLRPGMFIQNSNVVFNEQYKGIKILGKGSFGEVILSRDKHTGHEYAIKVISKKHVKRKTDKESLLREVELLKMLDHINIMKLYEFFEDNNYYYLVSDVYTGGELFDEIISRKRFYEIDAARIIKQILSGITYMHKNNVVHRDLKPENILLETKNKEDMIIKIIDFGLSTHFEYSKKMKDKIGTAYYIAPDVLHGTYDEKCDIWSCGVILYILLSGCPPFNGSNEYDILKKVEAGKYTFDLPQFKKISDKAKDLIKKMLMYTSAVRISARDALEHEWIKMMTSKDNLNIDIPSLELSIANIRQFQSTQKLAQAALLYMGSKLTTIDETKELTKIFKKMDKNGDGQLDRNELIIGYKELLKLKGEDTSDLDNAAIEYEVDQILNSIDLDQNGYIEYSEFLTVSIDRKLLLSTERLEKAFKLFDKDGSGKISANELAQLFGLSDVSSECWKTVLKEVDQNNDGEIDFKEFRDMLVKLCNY

[15] = inhibition of 3D7 malaria parasite growth – strain 3D7 (AID 2306; call rule not given here;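 also: 0% = DMSO wells and 100% = chloroquine plus artemisinin control wells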); conditions: P. falciparum 3D7 erythrocytic growth, LDH absorbance, 72 h; at 2 µM; stronger effect = higher value
[16] = phospholipid biosynthesis inhibitors in animal cells, primary screen, cell-based, LOPAC library, screen 4 (AID 1347384; call rule not given here); conditions: phospholipid biosynthesis inhibition screen, at 10 µM
[17] = circadian clock period modulators, cell-based, LOPAC library, luminescence reporter (AID 2774; call rule not given here;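 also: values are relative to mean of DMSO wells on each plate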); conditions: circadian reporter cells, at 7 µM, actives lie on both sides
[18] = polyglutamine-triggered caspase-3 activation inhibitors, cell-based (AID 1583); conditions: polyglutamine-induced caspase-3 activation, cell assay; stronger effect = higher value;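 tested at 10 µM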
[19] = suppressors of polyQ aggregation in yeast, 75Q-TubU reporter (AID 1593); conditions: Yeast 75Q polyglutamine aggregation reporter
[20] = rescue of polyQ-huntingtin neuronal dysfunction in worms, whole organism, C. elegans mechanosensory neurons, N-terminal huntingtin (AID 1599); conditions: touch response, stronger effect = higher value
[21] = inhibitors of mitochondrial cytochrome c release, biochemical, purified mitochondria (AID 1603); conditions: stronger effect = lower value;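 also: mouse liver mitochondria challenged with calcium chloride; signal normalized to the plate average as 100%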
[22] = inhibitors of polyQ protein aggregation (AID 1604); conditions: polyglutamine-induced protein aggregation inhibition assay; stronger effect = higher value; tested at 2.5 µM
[23] = enhancers of glutamate uptake in motor neurons, MN-1 cell line (AID 1612); conditions: MN-1 motor neuron cells, stronger effect = higher value;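 also: tested at 1 µM final; 0% = mean of DMSO vehicle wells on each plate; positive means more glutamate uptake than control and negative means less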
[24] = reducers of polyQ inclusions in PC12 cells, cell-based, NGF-treated PC12, GFPQ80 (AID 1614); conditions: PC12 NGF-treated GFP-polyQ80 inclusion reduction;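 also: lower means fewer inclusions and 0 means no inclusions at all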
[25] = suppressors of polyglutamine aggregation in yeast, 75Q-TubH (AID 1616); conditions: S. cerevisiae 75Q-TubH polyglutamine aggregation suppression; stronger effect = higher value
[26] = biological target: ATP-dependent translocase ABCB1 (Homo sapiens) (UniProt P08183); assay: MDR1 (ABCB1) efflux transporter inhibition, cell-based (AID 377; in the data active = fluorescence slope change above about 50%); conditions: MDR1-expressing cells, fluorescent substrate accumulation slope; stronger effect = higher value; concentration not given here
[27] = measured here: relative caspase fold change +Dox/-Dox
[28] = measured here: total cells with miR-34 induction, stronger effect = lower value
[29] = measured here: total cells without miR-34 induction

## CCC(=O)O[C@H]1CC[C@H]2[C@@H]3CCC4=CC(=O)CC[C@]4(C)[C@H]3CC[C@]12C
[1]
  survival: 13.8 (inactive)
[2]
  parasite load remaining: 71.3% (inactive) and 54% (inactive)
  viability: 94.2% and 78.8%
[3]
  inhibition: 16.6% (inactive)
[4]; stronger effect = lower value
  fold change: 0.875 (inactive)
[4]; [27]
  fold change: 1.34
[4]; [28]
  cell count: 8190
[4]; [29]
  cell count: 9360
[5]; MELAS cybrid survival, CellTiter-Glo 48 h, stronger effect = higher value
  z-score: -0.581 (inactive)
[5]; Rieske KO mouse fibroblast survival, CellTiter-Glo 72 h
  z-score: -0.301
[6]
  remaining NAD: 10 nM (inactive)
[7]
  luciferase signal: 32 AU (inactive)

## CC1(C)C(=O)C=C[C@]2(C)[C@H]3CC[C@@]4(C)[C@H](c5ccoc5)OC(=O)[C@H]5O[C@]54[C@]3(C)[C@H](O)C[C@@H]12
[3]
  inhibition: 3.18% (inactive)
[7]
  luciferase signal: 16 AU (inactive)

## CC(C)=CCC[C@]1(C)C=Cc2c(O)c3c(c(CC=C(C)C)c2O1)O[C@]12C(=C[C@@H]4C[C@H]1C(C)(C)O[C@@]2(C/C=C(/C)C(=O)O)C4=O)C3=O
[3]
  inhibition: -17.6% (inactive)
[7]
  luciferase signal: 72 AU (inactive)

## C=CC12CCN(CC1)C(C(O)c1ccnc3ccc(OC)cc13)C2 (stereo unspecified)
[8]
  growth inhibition: 72% (active)
[9]
  inhibition: -6% (inactive)
[10]
  inhibition: -9% (inactive)
[11]
  outcome: inactive
[12]
  outcome: inactive
[13]
  outcome: inactive
[14]
  outcome: inactive

## COP(=S)(OC)Oc1ccc([N+](=O)[O-])cc1
[3]
  inhibition: -0.396% (inactive)
[7]
  luciferase signal: 72 AU (inactive)

## COc1ccc(CN2CCN(CCOC(c3ccc(F)cc3)c3ccc(F)cc3)CC2)c(O)c1
[8]
  growth inhibition: 97% (active)
[9]
  inhibition: 6% (inactive)
[10]
  inhibition: -6% (inactive)
[15]
  growth inhibition: 97% (active)
[11]
  outcome: inactive
[12]
  outcome: inactive
[13]
  outcome: inactive
[14]
  outcome: inactive

## CC(=O)O[C@@H]1C[C@H]2C(C)(C)C(=O)C=C[C@]2(C)[C@H]2CC[C@]3(C)C(=CC(=O)O[C@H]3c3ccoc3)[C@@]21C
[3]
  inhibition: 4.47% (inactive)
[7]
  luciferase signal: 44 AU (inactive)

## COC(=O)[C@]1(C)CC[C@]2(C)CC[C@]3(C)C4=CCc5c(cc(O)c(O)c5C)[C@]4(C)CC[C@@]3(C)[C@@H]2C1
[3]
  inhibition: 5.04% (inactive)
[7]
  luciferase signal: 20 AU (inactive)

## C[C@@H]1CC[C@@]2(NC1)O[C@H]1C[C@H]3[C@@H]4CC=C5C[C@@H](O)CC[C@]5(C)[C@H]4CC[C@]3(C)[C@H]1[C@@H]2C
[2]
  parasite load remaining: 86.7% (inactive)
  viability: 95.9%
[3]
  inhibition: 11.8% (inactive)
[4]; stronger effect = lower value
  fold change: 0.905 (inactive)
[4]; [27]
  fold change: 1.06
[4]; [28]
  cell count: 9310
[4]; [29]
  cell count: 10300
[7]
  luciferase signal: 48 AU (inactive)

## O=C(O)CNCP(=O)(O)O
[3]
  inhibition: 3.86% (inactive)
[7]
  luciferase signal: 40 AU (inactive)

## Cc1c(O)c(O)cc2c1CC=C1[C@@]2(C)CC[C@@]2(C)[C@@H]3C[C@](C)(C(=O)O)CC[C@]3(C)CC[C@]12C
[3]
  inhibition: -26.2% (inactive)
[7]
  luciferase signal: 128 AU (inactive)

## CC(=O)OCC1=C(C(=O)O)N2C(=O)[C@@H](NC(=O)CCC[C@@H](N)C(=O)O)[C@H]2SC1
[3]
  inhibition: -2.43% (inactive)
[16]
  outcome: inactive
[6]
  remaining NAD: 10 nM (inactive)

## NNCc1cccc(O)c1
[17]
  period change: -0.07 h (inactive)
[3]
  inhibition: 15.8% (inactive)

## CC(C)CC(NC(=O)C(Cc1ccccc1)NC(=O)CNC(=O)CNC(=O)C(N)Cc1ccc(O)cc1)C(=O)O (stereo unspecified)
[18]
  inhibition: -1.79%
[19]
  score: 1.42
[20]
  rescue above control: 3.43
[21]
  cytochrome c release ratio: 0.97
[22]
  inhibition of aggregation: 27.9%
[23]
  glutamate uptake change: 12.5%
[24]
  inclusion score: 2
[25]
  aggregation suppression score: 1.27
[3]
  inhibition: 11% (inactive)

## CC(Cc1ccc(OCCCCOc2ccccc2)cc1)NCCC1CCCN1C (stereo unspecified)
[8]
  growth inhibition: 98% (active)
[9]
  inhibition: 100% (active)
[10]
  inhibition: 3% (inactive)
[15]
  growth inhibition: 99% (active)
[11]
  outcome: inactive
[12]
  outcome: inactive
[13]
  outcome: inactive
[14]
  outcome: inactive

## O=C1CCCC2C3CC(CN12)C1CCCCN1C3 (stereo unspecified)
[3]
  inhibition: -2.75% (inactive)
[7]
  luciferase signal: 60 AU (inactive)

## CC(=O)[O-].CC(=O)[O-].[Cd+2]
[3]
  inhibition: 6.37% (inactive)
[7]
  luciferase signal: 740 AU (inactive)

## C[C@@H]1[C@H](O)[C@@H](C)/C=C/C=C/CC/C=C/C=C/C=C/C=C/C(O[C@H]2O[C@H](C)[C@@H](O)[C@H](N)[C@@H]2O)CC2O[C@](O)(CC(O)C(O)CCC(O)CC(O)CC(O)CC(=O)O[C@H]1C)CC(O)C2C(=O)O (stereo partly specified)
[3]
  inhibition: 8.65% (inactive)
[6]
  remaining NAD: 10 nM (inactive)
[7]
  luciferase signal: 56 AU (inactive)

## C[C@H]1CC[C@]2(NC1)O[C@H]1C[C@H]3[C@@H]4CC[C@H]5C[C@@H](O)CC[C@]5(C)[C@H]4CC[C@]3(C)[C@H]1[C@@H]2C
[26]
  fluorescence slope change: 83.2% (active)
[2]
  parasite load remaining: 75.2% (inactive)
  viability: 101%
[3]
  inhibition: -31.5% (inactive)
[4]; stronger effect = lower value, cell number ratio, induced over uninduced
  fold change: 0.873 (inactive)
[4]; [27]
  fold change: 1.03
[4]; [28]
  cell count: 9790
[4]; [29]
  cell count: 11200
[7]
  luciferase signal: 104 AU (inactive)

## C/C=C(\C)C(=O)O[C@H]1C[C@@H](OC(C)=O)[C@@]2(C(=O)OC)CO[C@H]3[C@@H](O)[C@@](C)([C@]45O[C@@]4(C)[C@H]4C[C@@H]5O[C@@H]5OC=C[C@@]54O)[C@H]4[C@]1(CO[C@]4(O)C(=O)OC)[C@@H]32
[3]
  inhibition: 3.41% (inactive)
[7]
  luciferase signal: 12 AU (inactive)

## COP(=S)(OC)SCn1nnc2ccccc2c1=O
[3]
  inhibition: 1.29% (inactive)
[7]
  luciferase signal: 64 AU (inactive)
